# Experimental data as given in ChEMBL document CHEMBL3988442, “University of Dundee, Small-Polar-MMV Screening Library” (2021).
# For some assays here: Measured potencies and affinities stand elsewhere.
# What was measured:
# Design in all cases: scale not given: direction of the effect not stated beside the values
# [1] = target: Protein translocase subunit SecA (Escherichia coli (strain K12)) (UniProt P10408); experiment: Assay to Identify E. coli SecA ATPase Inhibitors; assay type: functional; conditions: 30 µM
# Protein translocase subunit SecA (Escherichia coli (strain K12)), sequence (P10408 whole entry): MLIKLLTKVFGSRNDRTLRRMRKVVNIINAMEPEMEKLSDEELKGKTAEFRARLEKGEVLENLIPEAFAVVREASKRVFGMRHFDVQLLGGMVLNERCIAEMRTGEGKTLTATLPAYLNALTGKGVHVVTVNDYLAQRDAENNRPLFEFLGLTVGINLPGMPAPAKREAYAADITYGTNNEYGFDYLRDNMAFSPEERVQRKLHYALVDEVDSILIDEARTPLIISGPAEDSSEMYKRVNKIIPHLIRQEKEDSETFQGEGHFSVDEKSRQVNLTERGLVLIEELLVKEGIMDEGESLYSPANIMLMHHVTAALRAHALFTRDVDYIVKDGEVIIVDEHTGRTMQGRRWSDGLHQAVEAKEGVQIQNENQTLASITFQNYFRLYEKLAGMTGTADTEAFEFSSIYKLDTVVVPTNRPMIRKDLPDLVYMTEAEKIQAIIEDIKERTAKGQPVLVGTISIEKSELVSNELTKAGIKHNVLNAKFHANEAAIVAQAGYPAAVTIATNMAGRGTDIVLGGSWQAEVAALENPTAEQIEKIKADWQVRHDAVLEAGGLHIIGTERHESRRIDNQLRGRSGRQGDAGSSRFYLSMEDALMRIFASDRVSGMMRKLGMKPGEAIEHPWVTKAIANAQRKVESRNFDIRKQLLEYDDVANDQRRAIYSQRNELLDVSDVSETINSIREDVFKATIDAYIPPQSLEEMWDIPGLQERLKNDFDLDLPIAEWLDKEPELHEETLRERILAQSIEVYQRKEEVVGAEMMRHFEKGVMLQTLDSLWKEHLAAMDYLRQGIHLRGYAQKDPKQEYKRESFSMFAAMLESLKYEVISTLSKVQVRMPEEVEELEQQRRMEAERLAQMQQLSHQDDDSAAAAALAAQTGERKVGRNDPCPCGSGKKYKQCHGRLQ
# [2] = target: T1, Ubiquitin-activating enzyme e1, putative (Leishmania donovani (strain BPK282A1)) (UniProt E9BSI1); experiment: Leishmania donovani Ubiquitin Activating Enzyme (LdE1); assay type: functional; conditions: 30 µM
# T1 sequence (whole entry): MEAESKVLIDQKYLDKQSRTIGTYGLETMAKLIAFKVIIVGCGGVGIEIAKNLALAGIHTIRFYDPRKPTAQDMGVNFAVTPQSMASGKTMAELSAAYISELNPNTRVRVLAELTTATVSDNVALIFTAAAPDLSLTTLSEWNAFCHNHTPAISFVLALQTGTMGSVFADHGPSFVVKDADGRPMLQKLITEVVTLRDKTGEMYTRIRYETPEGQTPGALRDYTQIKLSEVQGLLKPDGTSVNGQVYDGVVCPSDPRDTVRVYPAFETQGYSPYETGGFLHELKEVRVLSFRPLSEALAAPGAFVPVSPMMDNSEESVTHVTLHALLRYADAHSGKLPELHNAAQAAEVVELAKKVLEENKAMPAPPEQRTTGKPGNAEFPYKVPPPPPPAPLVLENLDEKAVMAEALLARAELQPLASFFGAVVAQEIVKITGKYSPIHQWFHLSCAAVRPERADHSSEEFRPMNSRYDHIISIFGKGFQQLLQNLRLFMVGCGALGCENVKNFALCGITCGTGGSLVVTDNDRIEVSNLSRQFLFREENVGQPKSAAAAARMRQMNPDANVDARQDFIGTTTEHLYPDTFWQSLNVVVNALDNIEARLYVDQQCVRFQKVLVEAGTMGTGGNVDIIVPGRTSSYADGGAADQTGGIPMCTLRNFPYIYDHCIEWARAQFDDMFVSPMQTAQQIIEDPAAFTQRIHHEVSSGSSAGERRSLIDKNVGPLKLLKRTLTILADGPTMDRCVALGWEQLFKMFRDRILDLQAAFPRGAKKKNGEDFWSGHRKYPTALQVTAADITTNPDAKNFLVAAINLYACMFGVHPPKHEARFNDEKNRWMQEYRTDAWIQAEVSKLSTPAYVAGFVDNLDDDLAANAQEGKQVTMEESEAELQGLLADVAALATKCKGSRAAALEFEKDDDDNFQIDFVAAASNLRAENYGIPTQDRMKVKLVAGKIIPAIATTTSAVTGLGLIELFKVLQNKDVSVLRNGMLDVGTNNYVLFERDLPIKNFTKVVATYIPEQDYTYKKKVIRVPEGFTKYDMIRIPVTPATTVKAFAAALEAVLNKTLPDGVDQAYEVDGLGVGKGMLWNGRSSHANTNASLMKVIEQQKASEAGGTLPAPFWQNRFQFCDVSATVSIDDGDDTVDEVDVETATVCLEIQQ
# [3] = target: AMP-activated protein kinase, AMPK (Homo sapiens) (UniProt P54646+O43741+P54619+Q9UGJ0+Q9Y478+Q13131+Q9UGI9); experiment: AMP-dependent Kinase enzyme assay. An in vitro enzyme assay that detects ADP turnover that is directly proportional to AMPK activity. This uses naive AMPK that is activated during the assay with MK-8722; assay type: functional; conditions: 30 µM
# [4] = target: Sialic acid-binding Ig-like lectin 9 (Homo sapiens) (UniProt Q9Y336); experiment: Hs-Siglec9 ALPHAscreen SOP 20170721; conditions: 10 µM
# Sialic acid-binding Ig-like lectin 9 (Homo sapiens), sequence (Q9Y336 whole entry): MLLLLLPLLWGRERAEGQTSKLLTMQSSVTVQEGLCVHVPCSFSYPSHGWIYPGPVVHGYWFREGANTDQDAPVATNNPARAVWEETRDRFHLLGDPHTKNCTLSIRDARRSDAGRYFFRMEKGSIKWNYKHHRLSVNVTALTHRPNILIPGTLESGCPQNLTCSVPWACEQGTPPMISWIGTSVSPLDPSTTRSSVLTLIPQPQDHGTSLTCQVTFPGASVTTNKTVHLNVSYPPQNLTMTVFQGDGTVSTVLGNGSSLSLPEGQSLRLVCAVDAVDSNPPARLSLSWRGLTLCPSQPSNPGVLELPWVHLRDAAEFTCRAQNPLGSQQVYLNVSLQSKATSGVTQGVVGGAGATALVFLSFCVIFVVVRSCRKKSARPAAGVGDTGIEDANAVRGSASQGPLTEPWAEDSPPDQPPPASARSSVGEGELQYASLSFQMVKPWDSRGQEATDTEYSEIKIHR
# [5] = test system: Trypanosoma cruzi; experiment: Trypanosoma cruzi phosphomannomutase and mannose-1-phosphate guanylyltransferase assay; assay type: functional; conditions: 10 µM
# [6] = target: T2, Arginase-2, mitochondrial (Homo sapiens) (UniProt P78540); experiment: in vitro enzyme assay to detect the production of urea directly proportional to the activity of Arginase II; assay type: functional; conditions: 33.3 µM; note: in the data most compounds retested in dose-response had high values
# T2 sequence (whole entry): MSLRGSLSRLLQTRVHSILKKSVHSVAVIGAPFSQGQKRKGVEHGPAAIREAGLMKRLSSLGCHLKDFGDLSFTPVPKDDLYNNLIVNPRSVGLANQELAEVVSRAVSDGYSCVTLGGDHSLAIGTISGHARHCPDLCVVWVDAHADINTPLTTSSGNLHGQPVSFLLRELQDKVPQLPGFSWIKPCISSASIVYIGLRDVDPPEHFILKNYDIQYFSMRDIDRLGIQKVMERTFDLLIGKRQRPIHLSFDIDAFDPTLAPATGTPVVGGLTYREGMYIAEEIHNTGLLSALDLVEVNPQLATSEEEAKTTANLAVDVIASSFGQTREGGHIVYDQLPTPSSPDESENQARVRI
# [7] = target: T3, Proteasome subunit beta (Trypanosoma cruzi) (UniProt O96673); experiment: Trypanosoma cruzi proteasome chymotrypsin-like activity (TcProtChymo) assay.; note: in the data most compounds retested in dose-response had high values; assay type: functional; conditions: 9.37 µM
# T3 sequence (whole entry): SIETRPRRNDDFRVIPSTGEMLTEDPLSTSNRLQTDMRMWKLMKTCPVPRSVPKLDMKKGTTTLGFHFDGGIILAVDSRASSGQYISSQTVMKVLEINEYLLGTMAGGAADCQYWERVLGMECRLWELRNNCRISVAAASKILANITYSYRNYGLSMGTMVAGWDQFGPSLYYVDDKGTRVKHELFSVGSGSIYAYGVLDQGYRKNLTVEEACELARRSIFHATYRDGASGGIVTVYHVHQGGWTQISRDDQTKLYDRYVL
# [8] = species: Homo sapiens; experiment: To identify inhibition of the IFN signalling (Jak-Stat) pathway via expression of an eGFP reporter gene under the control of an IFN-stimulated response element (ISRE) containing MxA promoter.; assay type: functional; conditions: 30 µM
# [9] = target: T4, Tyrosyl-tRNA synthetase, putative (Trypanosoma cruzi (strain CL Brener)) (UniProt Q4DSP6); experiment: Trypanosoma cruzi tyrosyl tRNA synthetase (TcYRS) _High Tyrosine SOP; assay type: functional; conditions: 30 µM; note: in the data most compounds retested in dose-response had high values
# T4 sequence (whole entry): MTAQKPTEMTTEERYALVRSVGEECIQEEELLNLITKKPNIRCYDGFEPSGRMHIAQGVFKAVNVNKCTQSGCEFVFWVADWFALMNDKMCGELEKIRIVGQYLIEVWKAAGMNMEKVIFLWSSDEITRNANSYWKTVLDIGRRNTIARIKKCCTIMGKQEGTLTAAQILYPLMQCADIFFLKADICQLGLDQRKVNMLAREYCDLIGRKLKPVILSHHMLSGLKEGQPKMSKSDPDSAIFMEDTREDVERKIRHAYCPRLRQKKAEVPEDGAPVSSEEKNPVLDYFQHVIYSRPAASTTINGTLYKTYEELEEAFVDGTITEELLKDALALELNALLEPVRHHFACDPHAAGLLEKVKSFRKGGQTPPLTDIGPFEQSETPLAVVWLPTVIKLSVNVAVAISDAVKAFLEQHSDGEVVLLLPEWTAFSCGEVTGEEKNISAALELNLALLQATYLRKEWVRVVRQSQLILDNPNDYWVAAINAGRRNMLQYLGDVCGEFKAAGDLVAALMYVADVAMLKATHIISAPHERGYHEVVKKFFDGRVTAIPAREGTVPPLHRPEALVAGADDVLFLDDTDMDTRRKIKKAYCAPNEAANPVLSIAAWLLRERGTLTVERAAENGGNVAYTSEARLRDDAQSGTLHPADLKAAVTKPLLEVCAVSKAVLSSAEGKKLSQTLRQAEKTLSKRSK
# [10] = target: T4, Tyrosyl-tRNA synthetase, putative (Trypanosoma cruzi (strain CL Brener)); experiment: Trypanosoma cruzi tyrosyl tRNA synthetase (TcYRS) SOP; assay type: functional; conditions: 30 µM
# [11] = target: Chromo domain-containing protein 1 (Saccharomyces cerevisiae (strain ATCC 204508 / S288c) (Baker's yeast)) (UniProt P32657); experiment: ScCHD-1 Enzyme Inhibition Assay; assay type: functional; conditions: 30 µM; note: in the data most compounds retested in dose-response had high values
# Chromo domain-containing protein 1 (Saccharomyces cerevisiae (strain ATCC 204508 / S288c) (Baker's yeast)), sequence (P32657 whole entry, the tested form may be a part): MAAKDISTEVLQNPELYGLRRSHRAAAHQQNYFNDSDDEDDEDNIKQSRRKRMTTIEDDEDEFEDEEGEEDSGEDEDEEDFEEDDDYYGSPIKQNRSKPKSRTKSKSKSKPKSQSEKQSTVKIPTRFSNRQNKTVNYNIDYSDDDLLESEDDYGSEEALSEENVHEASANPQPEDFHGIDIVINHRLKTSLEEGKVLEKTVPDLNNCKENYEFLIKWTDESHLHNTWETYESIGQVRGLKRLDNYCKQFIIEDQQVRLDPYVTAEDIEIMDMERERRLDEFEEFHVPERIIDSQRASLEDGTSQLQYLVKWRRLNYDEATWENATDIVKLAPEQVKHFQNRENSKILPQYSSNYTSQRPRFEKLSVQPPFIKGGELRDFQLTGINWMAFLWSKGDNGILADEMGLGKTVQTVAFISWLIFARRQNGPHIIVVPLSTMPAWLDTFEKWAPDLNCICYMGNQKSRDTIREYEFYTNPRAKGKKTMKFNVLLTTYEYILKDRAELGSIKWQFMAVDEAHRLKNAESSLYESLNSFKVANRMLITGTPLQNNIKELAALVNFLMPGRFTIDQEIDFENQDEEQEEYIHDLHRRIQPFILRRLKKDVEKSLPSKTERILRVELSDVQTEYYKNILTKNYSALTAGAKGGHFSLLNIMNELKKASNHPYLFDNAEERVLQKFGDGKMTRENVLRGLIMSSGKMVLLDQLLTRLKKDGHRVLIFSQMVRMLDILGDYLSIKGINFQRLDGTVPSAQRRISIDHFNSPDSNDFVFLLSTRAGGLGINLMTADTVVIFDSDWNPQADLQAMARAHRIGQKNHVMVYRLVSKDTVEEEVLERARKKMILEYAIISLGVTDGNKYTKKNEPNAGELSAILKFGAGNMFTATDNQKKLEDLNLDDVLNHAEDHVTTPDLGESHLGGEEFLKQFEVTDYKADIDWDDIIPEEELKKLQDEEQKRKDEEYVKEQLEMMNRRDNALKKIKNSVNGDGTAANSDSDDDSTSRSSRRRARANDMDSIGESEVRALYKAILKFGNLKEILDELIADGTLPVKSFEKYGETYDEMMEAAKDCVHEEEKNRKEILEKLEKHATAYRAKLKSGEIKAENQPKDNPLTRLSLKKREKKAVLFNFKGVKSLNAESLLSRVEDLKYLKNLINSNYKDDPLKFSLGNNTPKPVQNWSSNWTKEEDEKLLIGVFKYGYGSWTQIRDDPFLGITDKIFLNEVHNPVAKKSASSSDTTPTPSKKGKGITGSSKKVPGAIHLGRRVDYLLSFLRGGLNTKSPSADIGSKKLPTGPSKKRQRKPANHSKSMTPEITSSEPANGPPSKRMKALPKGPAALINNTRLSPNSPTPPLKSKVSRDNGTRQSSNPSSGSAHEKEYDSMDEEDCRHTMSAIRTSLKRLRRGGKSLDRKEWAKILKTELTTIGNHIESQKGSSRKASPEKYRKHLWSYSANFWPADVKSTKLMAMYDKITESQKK
Compound,Percent Effect [1],Percent Effect [2],Percent Effect [3],Percent Effect [4],Percent Effect [5],Percent Effect [6],Percent Effect [7],Percent Effect [8],Percent Effect [9],Percent Effect [10],Percent Effect [11]
COCCO[C@@H]1CCN(C(=O)c2ccc(C)o2)[C@@H]1Cc1cnn(C)c1,-5.35%,-2.7%,-1.64%,-4.98%,-2.54%,-2.08%,7.69%,-13%,0.99%,-1.22%,4.49%
Cc1cnn(CC2CCCN2Cc2cc(=O)n3ccccc3n2)c1 (stereo unspecified),-4.27%,-2.7%,-0.318%,-1.03%,2.05%,2.73%,16.7%,-16.2%,7.53%,8.64%,-4.06%
O=C(NCc1csc(Br)c1)c1ccncc1,-2.58%,19%,5.52%,2.28%,0.103%,2.8%,11.3%,21.8%,-1.04%,15.2%,-29.5%
CCC(=O)N1CCc2[nH]cnc2C12CCN(C(=O)c1snnc1C)CC2,-0.279%,5.33%,-6.44%,8.1%,0.876%,10.9%,13.8%,23.3%,0.546%,13.6%,-1.51%
COC1CCN(C(=O)c2c(Cl)c3ccccc3n2C)CC1,-5.47%,5.33%,0.805%,8.11%,3.41%,5.21%,16.2%,-7.49%,3.83%,11.1%,-5%
O=C(c1ccc[nH]1)N1CCn2cc(CN3CCCC3)nc2C1,-5.65%,0%,7.25%,-0.683%,-3.35%,-0.699%,9.07%,8.62%,1.06%,3.85%,-0.931%
O=C(NCC1(CO)CC1)c1cccc2ccccc12,-5.68%,2.74%,20.9%,-5.02%,-4.9%,-0.455%,10.7%,0.244%,6.45%,2.5%,-1.94%
COCCN1CCN(C(C)C(=O)Nc2ccnn2C(C)C)CC1 (stereo unspecified),-4.97%,2.7%,2.76%,0.97%,-1.95%,0.417%,7.35%,-1.59%,4.95%,1.22%,-1.09%
O=C(CC1CC1)N1CC[C@H]2[C@@H]1CCC(=O)N2c1cccnc1,3.01%,10.8%,7.09%,-6.56%,-4.79%,4.14%,22.9%,2.55%,1.08%,12.8%,-1.6%
CC(C)n1ncc2c1NC(=O)CSC2C(C)(C)C (stereo unspecified),-4%,17.3%,-3.06%,7.25%,3.14%,-3.7%,8.69%,8.09%,5.29%,12.8%,-8.28%
COC(=O)C(NC(=O)C(C)C)c1cc(F)ccc1F (stereo unspecified),-3.03%,10.4%,3.19%,15.7%,-2.43%,7.12%,3.38%,22.8%,2.91%,9.76%,-4.93%
CNS(=O)(=O)c1cccc(CNC(=O)c2c(C)nn(C)c2C)c1,-5.54%,11.4%,-3.57%,-3.8%,-2.15%,1.07%,9.78%,30.5%,-1.04%,2.53%,-12.7%
CN(CC(=O)N1CCC(Oc2ccccc2)CC1)c1cnccn1,-3.37%,21.6%,-3.35%,7.97%,4.74%,2.4%,5.75%,18.1%,5.94%,25.6%,-8.13%
COCC1c2nnn(CC3CC3)c2CCN1C(=O)Cc1cccs1 (stereo unspecified),1.82%,2.7%,-8.03%,6.62%,4.59%,13.7%,17.2%,7.37%,4.3%,-58%,-3.81%
CN(Cc1cn2c(n1)CN(CC1CC1)CC2)Cc1ccco1,-3.08%,8%,16.6%,0.972%,-3.35%,0.233%,1.5%,8.85%,7.45%,8.97%,-4.14%
COc1ccc([C@@H]2CN(C(=O)CCC(F)(F)F)C[C@H]2NC(C)=O)cc1,-3.18%,2.67%,0.154%,-0.127%,-2.63%,2.6%,16.7%,1.55%,6.01%,8.64%,-6.25%
